Screens from PubChem.
Marburg entry inh – inhibitors of Marburg virus binding or cell entry; Marburg virus pseudotyped entry inhibition, cell reporter; Potency, µM (doses to about 37.8 µM), for inactives: at the top dose activity change, negative = inhibition, hits mostly inhibitors; 300,000 tested, 1.8% active; calls by dose curve; tested in HEK293 cells; also: potency is read from the fitted curve at half-maximal effect
HCMV antiviral – human cytomegalovirus inhibition. HFF cells, HCMV-luciferase reporter, 72 h; active compounds read low. activity change, negative = inhibition, % at 57.5 µM. 410,000 tested, 4.5% active; in the data active = activity change below about -60%; inconclusive = no clear call, values can overlap the other calls; inactive = above about -39%
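After 16 h attachment at 37C, HFF cells received test compound and HCMV-luciferase (1 PFU/cell); reporter luminescence read 72 h later, data normalized against buffer-only and known inhibitor Salinomycin.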
VACV mCherry inh – vaccinia inhibition (mCherry reporter); Vaccinia virus mCherry reporter infection, fluorescence; 310,000 tested, 0.63% active; Potency, µM (top dose mostly 36.5 µM), for inactives: at the highest dose activity change, negative = inhibition, usual class: inhibitors; calls by dose curve; tested in A549 cells; also: potency is read from the fitted curve at half-maximal effect; nearly all actives have a fitted effect of over 35% in size
FMDV inh – blocks foot and mouth disease virus | Potency, µM (series often up to 57.9 µM), without a hit: at the highest dose activity change, negative = inhibition, actives largely listed as inhibitors | FMDV antiviral cell-based qHTS | 410,000 tested, 1.2% active; calls by dose curve; tested in HEK293T cells; also: read-out not given here; potency is read from the fitted curve at half-maximal effect; nearly all actives have a fitted effect of over 45% in size
Lassa entry inh – blocks Lassa virus binding to or entry into cells; 300,000 tested, 1.2% active; Potency, µM (highest dose often 37.9 µM), for the others: top-dose activity change, negative = inhibition, hits mostly inhibitors; Lassa virus pseudotype entry inhibition, cell reporter; calls by dose curve; tested in HEK293 cells; also: potency is read from the fitted curve at half-maximal effect; nearly all actives have a fitted effect of over 50% in size
Vaccinia Venus – inhibitors of vaccinia virus (Venus reporter). Vaccinia virus Venus reporter expression, fluorescence. Potency, µM (series often up to 36.5 µM), inactives show at the top dose activity change, negative = inhibition, hits mostly inhibitors. 330,000 tested, 0.46% active; calls by dose curve; tested in A549 cells; also: potency is read from the fitted curve at half-maximal effect; nearly all actives have a fitted effect of over 30% in size
* marks the source's active call; other numbers are inactive results; i = inactive; ? = inconclusive; . = no result shown; [ ] = another dose, or the depositor's remark. Sampled rows, rich in hits. Any-hit rate of the full collection: about 6.5%. % is scaled to controls: 0 for no effect and ±100 for the full control effect.

SMILES	Marburg entry inh	HCMV antiviral	VACV mCherry inh	FMDV inh	Lassa entry inh	Vaccinia Venus
O=C(Nc1ccccc1F)C(=Cc1sc(N2CCOCC2)nc1-c1ccccc1)C(=O)Nc1ccccc1F	-5%[46.1 µM]	-70*	i	0%	2%	0%
Cc1ccc(NC(=O)c2cnn(-c3ccccc3)c2C)cc1C	?	-61*	-10%	-41%	3.2µM*	-19%
Cc1cc(C)cc(NC(=S)Nc2ccc(Cl)c(Cl)c2)c1	?	-68*	-20%	-16%	-4%[46.1 µM]	-8%
COc1cccc(CNC(=O)CCc2nnc3n(CC(C)C)c(=O)c4ccccc4n23)c1	1%[46.1 µM]	?	?	-12%	.	-18%
COCC(=O)Nc1c(C(=O)Nc2ccc3c(c2)OCCO3)oc2ccccc12	11µM*	56	-10%	0%	?	-9%
Cc1cc(N/N=C/c2ccc(F)cc2)nc(NCc2ccccc2)n1	?	5	?	-18%	?	-18%
Brc1ccc2c(c1)-c1ccccc1C1=NCCN12	.	-69*	?	?	.	?
CCn1c(=O)n(CC)c2cc(S(=O)(=O)N3CCc4ccccc43)ccc21	?	-92*	i	.	-20%	?
O=C(CSc1ccc2ccccc2c1Br)Nc1cccc(S(=O)(=O)NC2=NCCCCC2)c1	?	5	?	-19%	?	10µM*
CCOc1ccc2nc(N(CCN(C)C)C(=O)c3ccc4c(c3)CCCC4)sc2c1	?	.	-10%	-21%	?	-20%
CC(C)C1C(=O)N(Cc2cn(CC3CCCCC3)nn2)CCS(=O)(=O)N1Cc1ccc(-c2ccc(Cl)cc2)cc1 (stereo not given)	.	-12	10µM*	-26%	?	?
Cc1ccc(NC(=O)c2sc(Cl)nc2C)c(C)c1	1%	6	11µM*	23%	2%	?
O=[N+]([O-])c1ccc(COc2ccc(-c3[nH]ncc3-c3ccc(Cl)cc3)c(O)c2)cc1	?	-7	-22%	32µM*	?	?
Cc1cc(-n2c(C)cc(C(=O)COc3cc(F)ccc3[N+](=O)[O-])c2C)no1	.	?	.	13%	.	.
CCCCC(CC)CNC(=O)CN1C(=O)CSc2ccc(S(=O)(=O)N3CCOCC3)cc21 (stereo not given)	.	-4	-14%	7%	-16%[46.1 µM]	-13%
COc1ccc(CC(=O)Nc2cccc(-c3ccc4nncn4n3)c2)cc1OC	?	0	-7%	18µM*	?	-22%
Cc1ccc(C(=O)/C=C/c2cn(CC(O)CN3CCCCCC3)c3ccccc23)cc1 (stereo not given)	?	-39	i	?	6%[46.1 µM]	-25%
C=CCN(C(=O)CSc1nc2c(sc3ccccc32)c(=O)n1CCN(CC)CC)c1ccccc1	?	-67*	-28%	?	?	?
CCOc1ccc(NC(=O)CSc2ncc(-c3ccc(F)cc3)n2Cc2ccco2)cc1	.	-27	-25%	-15%	.	-10%
CCCCNC(=O)Cn1nc(Cc2ccncc2)c2ccccc2c1=O	.	-62*	.	-21%	.	.
CCn1c(COc2cccc(C)c2C)nnc1SCC(=O)N1CCN(c2ccc(OC)cc2)CC1	-24%	-97*	.	?	?	.
O=C(CSc1nccc(-c2cccs2)n1)Nc1cccc(Cl)c1	14%[14.2 µM]	-25	?	-23%	-28%	-2%
O=C(NC(NC(=S)Nc1ccccc1)C(Cl)(Cl)Cl)c1cccc(Cl)c1 (stereo not given)	?	-78*	?	.	?	?
CCOC(=O)c1ccccc1NC(=O)N1CCC(N2CCN(Cc3ccccc3)C(=O)C2=O)CC1	.	5	-4%	-10%	7%[46.1 µM]	-3%
CCCCn1c(CN2CCN(c3cccc(Cl)c3)CC2)nc2c1c(=O)[nH]c(=O)n2C	1.3µM*	-1	-15%	-9%	?	-25%
SMILES	Marburg entry inh	HCMV antiviral	VACV mCherry inh	FMDV inh	Lassa entry inh	Vaccinia Venus
Cc1cccc(C)c1NC(=O)CN(C)C(=O)C1CCN(c2ncnc3sc(C)c(C)c23)CC1	?	?	?	?	-12%	?
C[C@@H]1CN(Cc2ccc3c(c2)CN(C(=O)CN2CCOc4ccccc4C2)CCO3)C[C@H](C)O1	.	.	-9%	-7%	.	1%
COc1ccc(OC)c(NC(=O)Cc2nn(C)c(=O)c3ccccc23)c1	?	?	-16%	?	-4%	-27%
Cc1cc2nc(-c3ccc(SCc4ccc(C(=O)O)cc4)nc3)[nH]c2cc1C	5.6µM*	67	-15%	50%	?	-8%
O=C(O)c1ccc(-n2nnc3ccccc32)c([N+](=O)[O-])c1	12%	11	i	19%	11%	-2%
CCOc1ccc(Nc2cc3n(c(=O)n2)CCc2cc(OC)c(OC)cc2-3)cc1	-25%	8	-5%	-8%	11µM*	-23%
CCc1ccc(NC(=O)c2cnc(N3CCN(c4ccccn4)CC3)c3ccccc23)cc1	?	-19	-30%	11µM*	?	?
COC(=O)N[C@@H](C=Cc1ccccc1)[C@@H](C)[N+](=O)[O-]	2%[14.2 µM]	.	.	.	.	.
O=C(c1cccc(S(=O)(=O)N2CCCCC2)c1)N1CCc2ccccc21	?	-72*	i	4%	6%	-19%
Cc1oc(-c2cccc(Cl)c2)nc1CN1CCC(C(=O)NC2CC2)CC1	.	-39	.	-7%	.	.
COc1ccc(C)cc1NS(=O)(=O)c1ccc2c(c1)NC(=O)C(C)S2 (stereo not given)	.	-77*	.	27%	.	.
COc1ccc(CNC(=O)c2sc3nc4n(c(=O)c3c2C)CCCCC4)cc1	.	16	1%	22µM*	-20%[46.1 µM]	-6%
Cc1ccc(C)c(C(=O)CSc2nc3cc(C(=O)NC4CCCC4)ccc3c(=O)n2CC2CCCO2)c1 (stereo not given)	.	6	-16%	-27%	?	-12%
CCN(CCNC(=O)C1CCN(Cc2nc(-c3ccc(Cl)cc3)oc2C)CC1)c1ccccc1	?	27	13µM*	?	?	?
C=CC[C@]1(C(=O)OC)C=C[C@H](C)[C@@H](c2ccccc2)N1C(=O)C(F)(F)F	-15%[14.2 µM]	.	.	.	.	.
Cc1ccc(NC(=O)CCC(=O)c2cccs2)nc1	8%	18	-12%	84%	7%[46.1 µM]	-2%
COc1ccccc1/C=C/C(=O)Nc1cccnc1Cl	.	60	.	72%	.	.
C[C@H](CO)N1C[C@H](C)[C@H](CN(C)C(=O)Nc2ccc(N3CCCCC3)cc2)OCc2cnnn2CCCC1=O	.	4	.	.	.	.
COc1ccc(NC(=O)c2oc3ccc(S(=O)(=O)N(C)C4CCCCC4)cc3c2C)cc1Cl	.	-77*	-13%	-19%	12%[46.1 µM]	-12%
Cc1c2cnn(CC(=O)N3CCOCC3)c(=O)c2c(C)n1Cc1ccc(F)cc1	.	-5	.	.	.	.
O=C(C[n+]1cc(-c2ccc(F)cc2)n2c1CCC2)Nc1nc(-c2ccc(F)cc2)cs1	13%	119	i	-13%	16%	-9%
COc1cccc(NC(=O)c2cc(Cl)nnc2Cl)c1	?	24	6.3µM*	-15%	?	?
CCC(C)NC(=O)CSc1c2c(nc3ccccc13)CCCC2 (stereo not given)	?	66	.	25µM*	-26%	.
COc1cccc(N(C(=O)CCl)C(C(=O)NCCc2ccccc2)c2cccs2)c1 (stereo not given)	?	-100*	?	16µM*	?	?
